These results are taken from PubChem BioAssay.

Active and inactive are the calls of the source. Unless noted, the rule behind the calls is not given here.

A short description of assay [1]: A549 cell viability effects, profiling panel, calcein-AM fluorescence, 48 h, basal (AID 1162). Note: test concentration not given here. As to conditions: higher = more signal.
A short description of assay [2]: adipocyte viability effects, profiling panel, cell-based, 3T3-L1 adipocytes, calcein-AM fluorescence, 48 h, basal (AID 1163). Note: test concentration not given here. As to conditions: 3T3-L1 adipocytes viability, higher = more signal.
Assay [3] in a line: HepG2 cell viability effects, profiling panel, calcein-AM fluorescence, 48 h, basal (AID 1164). Note: test concentration not given here. As to conditions: higher = more signal.
The nature of assay [4]: MM1S cell viability effects, profiling panel, calcein-AM fluorescence, 48 h, basal (AID 1165).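 Note: viability of MM1S multiple myeloma cells under basal unstimulated conditions; test concentration not given here.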 The note with it: higher = more signal.
The nature of assay [5]: basal RPMI8226 viability, no added stimulus, profiling panel, cell-based, calcein-AM fluorescence, 48 h, PK04 Diversity Set (AID 1166).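 Note: cells grown under basal conditions without added stimulus; test concentration not given here.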 As to conditions: RPMI8226 myeloma viability, higher = more signal.
Assay [6] can be described thus: basal HepG2 mitochondrial membrane potential changes, profiling panel, cell-based, JC-1 fluorescence, 24 h, 100 nL compound (AID 1167). Note: test concentration not given here. As to conditions: higher = more signal.
Assay [7] is described as follows: basal 3T3-L1 adipocyte mitochondrial potential changes, profiling panel, cell-based, JC-1 fluorescence, 3T3-L1 adipocytes, 24 h, 100 nL compound (AID 1168). Note: test concentration not given here. As to conditions: JC-1 mitochondrial fluorescence, higher = more signal, called active from +8 up or from −8 down.
The nature of assay [8]: basal RPMI8226 mitochondrial membrane potential changes, profiling panel, cell-based, JC-1 fluorescence, 24 h, 100 nL compound (AID 1169). Note: test concentration not given here. The note with it: RPMI8226 myeloma, JC-1 mitochondrial potential fluorescence, higher = more signal.
The nature of assay [9]: basal MM1S mitochondrial membrane potential changes, profiling panel, cell-based, JC-1 fluorescence, 24 h, 100 nL compound (AID 1170). Note: test concentration not given here. The note with it: higher = more signal.
A short description of assay [10]: A549 lung cancer cell viability effects, profiling panel, resazurin fluorescence, 24 h, PK04 Diversity Set (AID 1171). Note: test concentration not given here. As to conditions: higher = more signal, called active from +8 up or from −8 down. For orientation: Alamar Blue is a resazurin reagent that responds to reducing activity.
Assay [11] in a line: HepG2 liver cancer cell viability effects, profiling panel, resazurin fluorescence, 24 h, PK04 Diversity Set (AID 1172). Note: test concentration not given here. As to conditions: higher = more signal.
Assay [12] in a line: basal S. cerevisiae growth modulation, no modifier, primary screen, OD600, strain BY4716, 24 h, basal condition (AID 1173). As to conditions: OD600, 24 h, higher = more signal, called active from +8 up or from −8 down.
The nature of assay [13]: MM1S myeloma cell viability, profiling panel, resazurin fluorescence, basal, 24 h, PK04 Diversity Set (AID 1174).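 Note: MM1S multiple myeloma cell line; test concentration not given here.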 The note with it: higher = more signal, called active from +8 up or from −8 down.
The target in assay [14] is Dihydroorotate dehydrogenase (quinone), mitochondrial (Plasmodium falciparum (isolate 3D7)) (UniProt Q08210). Kind of assay: PfDHODH enzyme inhibitors, primary screen, biochemical, C-terminal His tag, absorbance 600 nm (AID 1175).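 Note: recombinant parasite enzyme with a five histidine tag at its C terminus; test concentration not given here.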 As to conditions: DCIP absorbance 600 nm, higher = more signal, called active from +8 up or from −8 down.
Assay [15] can be described thus: P. aeruginosa biofilm formation inhibitors, primary screen, strain PAO1, LB-PBS medium, absorbance 600 nm (AID 1176). Note: test concentration not given here. The note with it: P. aeruginosa PAO1 growth/biofilm, A600, 12 h; higher = more signal.
A short description of assay [16]: S. cerevisiae RM11-1a growth modifiers, primary screen, strain RM11-1a, OD600, basal, 24 h (AID 1177).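 Note: cultures grown under basal conditions with no added stressor; test concentration not given here.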 As to conditions: OD600, 24 h, higher = more signal, called active from +8 up or from −8 down.
Assay [17] in a line: E. coli acrAB mutant growth effects, primary screen, E. coli filamentation inducers, strain DRC39, OD650, 24 h (AID 1178).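 Note: growth measured as culture turbidity by optical density at 650 nm; test concentration not given here.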 The note with it: higher = more signal, called active from +8 up or from −8 down.
Assay [18] in a line: E. coli acrAB mutant growth effects, primary screen, E. coli filamentation inducers, strain DRC39, OD650, 48 h (AID 1179).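 Note: screen aims at cell division blockers that make cells filament.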 The note with it: E. coli DRC39 delta-acrAB growth, higher = more signal, called active from +8 up or from −8 down.
A short description of assay [19]: RPMI8226 myeloma cell viability, profiling panel, resazurin fluorescence, basal, 24 h, PK04 Diversity Set (AID 1180).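 Note: RPMI8826 multiple myeloma cell line at 5000 cells per well; test concentration not given here.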 As to conditions: higher = more signal.
In assay [20] the target is E3 ubiquitin-protein ligase XIAP (Homo sapiens) (UniProt P98170). Kind of assay: XIAP binders, primary screen, biophysical, small-molecule microarray, fluorescence 635 nm (AID 1181).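 Note: score merges 667 nm emission and signal to noise over triplicate slides.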 As to conditions: small-molecule microarray binding, higher = more signal.
E3 ubiquitin-protein ligase XIAP (Homo sapiens), sequence (P98170 whole entry, looked up): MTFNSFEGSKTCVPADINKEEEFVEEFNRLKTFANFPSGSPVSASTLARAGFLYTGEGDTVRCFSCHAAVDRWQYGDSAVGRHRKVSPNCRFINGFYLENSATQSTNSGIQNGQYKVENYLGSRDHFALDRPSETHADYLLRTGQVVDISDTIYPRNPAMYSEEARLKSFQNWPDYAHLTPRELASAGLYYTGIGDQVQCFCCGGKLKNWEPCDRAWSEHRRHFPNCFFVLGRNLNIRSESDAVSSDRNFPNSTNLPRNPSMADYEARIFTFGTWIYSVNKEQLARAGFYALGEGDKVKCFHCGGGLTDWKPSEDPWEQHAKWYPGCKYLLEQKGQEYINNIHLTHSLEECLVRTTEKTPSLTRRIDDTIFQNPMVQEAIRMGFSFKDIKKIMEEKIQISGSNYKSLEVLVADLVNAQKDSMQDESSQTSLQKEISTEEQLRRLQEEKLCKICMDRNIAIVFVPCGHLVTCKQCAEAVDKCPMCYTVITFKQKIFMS

Dihydroorotate dehydrogenase (quinone), mitochondrial (Plasmodium falciparum (isolate 3D7)), sequence (Q08210 whole entry, looked up): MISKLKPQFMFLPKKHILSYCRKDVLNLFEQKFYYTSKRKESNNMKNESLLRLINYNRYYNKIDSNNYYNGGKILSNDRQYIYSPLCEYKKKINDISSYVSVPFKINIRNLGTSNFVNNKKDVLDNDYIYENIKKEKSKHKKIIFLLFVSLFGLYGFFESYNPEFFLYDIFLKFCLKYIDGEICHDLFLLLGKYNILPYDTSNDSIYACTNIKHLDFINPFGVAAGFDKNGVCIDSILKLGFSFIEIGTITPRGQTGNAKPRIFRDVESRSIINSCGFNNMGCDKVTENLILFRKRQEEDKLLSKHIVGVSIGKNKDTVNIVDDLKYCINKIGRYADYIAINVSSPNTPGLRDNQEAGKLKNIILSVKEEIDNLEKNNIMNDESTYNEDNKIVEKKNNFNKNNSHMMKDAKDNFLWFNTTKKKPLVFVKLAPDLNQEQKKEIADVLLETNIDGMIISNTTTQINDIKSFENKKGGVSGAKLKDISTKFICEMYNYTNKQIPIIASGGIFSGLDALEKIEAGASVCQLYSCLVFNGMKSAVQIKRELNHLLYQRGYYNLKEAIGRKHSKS

Regarding `C=CCN1C(=O)[C@@]2(O[C@@H](CCO)[C@H]([Si](C)(C)c3ccc(OC)cc3)[C@H]2C)c2cc(N3C(=O)c4ccccc4Oc4ccccc43)ccc21`, the z-score in assay [1] was -3.02; in assay [2], -0.428; in assay [3] it was -4.76; in assay [4], -2.94; in assay [5], -4.12; in assay [6] it was -2.97. Besides, the z-score in [7] was 1.07 (inactive); in assay [8] it was -1.1; in assay [9], -2.33; in [10] it was -4.55 (inactive); in assay [11], -6.08; in assay [12], -0.0065 (inactive). Moreover, the z-score was -8.62 (active) in assay [13]; 1.95 (inactive) in [15]; 3.35 (inactive) in assay [16]; 2.24 (inactive) in assay [17]; 1.9 (inactive) in [18]; -6.24 in assay [19]. In addition, the composite z-score was 0.614 (inactive) in assay [14] and -0.172 in [20].

For `COCCOC(=O)N1C(=O)[C@@]2(c3ccccc31)[C@H](C(=O)N1CCN(c3ncccn3)CC1)[C@H]1C(=O)O[C@H](c3ccccc3)[C@H](c3ccccc3)N1[C@@H]2c1ccc(OCCO)cc1`, the z-score is 1.16 in assay [1]; -0.069 in assay [2]; 1.39 in assay [3]; -0.198 in assay [4]; -0.156 in [5]; 1.38 in [6]. The z-score is 0.865 (inactive) in [7]; -0.459 in assay [8]; -1.27 in assay [9]; 0.218 (inactive) in [10]; 0.0481 in assay [11]; 1.89 (inactive) in [12]. Also, the z-score in assay [13] is 0.351 (inactive); in assay [15] it was 2 (inactive); in assay [16] it was 2.64 (inactive); in assay [17], 0.0841 (inactive); in assay [18] it was 1.19 (inactive); in assay [19], 0.253. In addition, the results for the composite z-score in assay [14] and in [20] were -1.04 (inactive) and 0.0924, respectively.

Consider `[N-]=[N+]=Nc1ccccc1C[C@]1(C(=O)NCc2ccccc2)N=C(c2ccc(OCCCO)cc2)O[C@H]1c1ccccc1`, for which the z-score in assay [1] is -1.66; in assay [2], -0.651; in [3], -1.14; in assay [4], -2.41; in [5], -2.86; in [6], 1.88. The z-score is -0.095 (inactive) in assay [7]; -1.13 in [8]; -1.73 in assay [9]; -0.395 (inactive) in assay [10]; -0.328 in assay [11]; 1.41 (inactive) in assay [12]. Also, the z-score in assay [13] is -1.73 (inactive); in assay [15], 0.811 (inactive); in assay [16], 3.08 (inactive); in [17] it was 0.515 (inactive); in assay [18], -0.0745 (inactive); in assay [19], -1.84. Further, the composite z-score in assay [14] was 1.18 (inactive); in [20], 0.0378.

Take `CCOC(=O)C[C@H]1[C@H](OC(=O)c2ccc(-c3ccccc3)cc2)[C@@H](NC(=O)C2CCCCC2)c2cc(OCCCO)ccc2N1C(=O)c1ccccc1`: the z-score in assay [1] was -0.28; in assay [2], 0.557; in assay [3] it was 0.137; in assay [4], -0.412; in assay [5] it was -0.203; in assay [6], 0.383. Moreover, the z-score in assay [7] was -0.983 (inactive); in assay [8], 0.115; in assay [9], -0.101; in assay [10], -1.01 (inactive); in assay [11] it was -0.755; in assay [12], 1.44 (inactive). Moreover, the z-score is -0.464 (inactive) in assay [13]; 0.656 (inactive) in assay [15]; 0.925 (inactive) in assay [16]; -0.406 (inactive) in assay [17]; -0.566 (inactive) in assay [18]; -0.95 in assay [19]. The composite z-score was 0.141 (inactive) in assay [14] and 0.0623 in assay [20].

On to `C=CC[C@@]1(C(=O)O)N=C(c2ccc(OCCCO)cc2)O[C@@H]1c1ccccc1`, for which the z-score in [1] is 0.819; in [2] it was -0.563; in assay [3] it was 1.59; in [4], 0.576; in assay [5] it was -0.252; in assay [6], 0.89. The z-score was 0.995 (inactive) in assay [7]; -0.462 in [8]; -0.341 in assay [9]; 0.353 (inactive) in assay [10]; 1.53 in assay [11]; -1.07 (inactive) in assay [12]. For the same molecule, the z-score is 0.753 (inactive) in assay [13]; -0.568 (inactive) in assay [15]; 0.0596 (inactive) in assay [16]; -0.0277 (inactive) in assay [17]; 1.2 (inactive) in [18]; 1.4 in [19]. The composite z-score was 0.977 (inactive) in assay [14] and 0.559 in [20].

`CC[C@@H]1[C@H]2C3C(=O)N(CC)C(=O)C3CC(=O)[C@H]2[C@H](c2ccc(C)cc2)N1S(=O)(=O)c1ccc(C)cc1` (stereo not given in full): the z-score was -0.138 in assay [1]; -0.303 in [2]; -0.581 in assay [3]; 0.453 in assay [4]; -0.144 in assay [5]; 0.248 in assay [6]. The z-score in assay [7] is 0.438 (inactive); in assay [8], 0.485; in assay [9] it was -1.02; in [10] it was -0.0875 (inactive); in assay [11], -0.881; in [12], 0.252 (inactive). The z-score was -0.25 (inactive) in assay [13]; -0.144 (inactive) in assay [15]; 0.561 (inactive) in assay [16]; -0.339 (inactive) in assay [17]; 0.25 (inactive) in assay [18]; -0.695 in assay [19]. Besides, the composite z-score in assay [14] was -0.0972 (inactive); in assay [20], -0.119.

On to `C=C[C@H](COC(C)=O)NS(=O)(=O)c1ccc(Br)cc1`, for which the z-score in assay [1] was 0.0955; in [2], -0.569; in assay [3] it was 1.05; in assay [4], 0.661; in assay [5] it was 0.402; in assay [6] it was 0.549. Besides, the z-score is 0.0685 (inactive) in [7]; -0.616 in assay [8]; 0.651 in [9]; -0.201 (inactive) in assay [10]; 0.266 in assay [11]; -1.05 (inactive) in assay [12]. In addition, the z-score is -0.05 (inactive) in assay [13]; -0.18 (inactive) in [15]; 0.579 (inactive) in [16]; 0.165 (inactive) in [17]; -0.0304 (inactive) in assay [18]; -0.675 in [19]. In addition, the composite z-score in [14] was -1.08 (inactive); in assay [20], -0.0627.

For `COCCCNC(=O)[C@]1(CCC(=O)OC(C)(C)C)N=C(c2ccc(OCCCO)cc2)O[C@@H]1c1ccccc1`, the z-score was 0.369 in assay [1]; -0.342 in [2]; -0.797 in assay [3]; 0.326 in assay [4]; -0.0674 in assay [5]; -0.145 in assay [6]. For the same molecule, the z-score is 0.0968 (inactive) in assay [7]; 0.86 in assay [8]; -0.705 in [9]; 0.119 (inactive) in [10]; -0.402 in assay [11]; 0.397 (inactive) in assay [12]. The z-score was -0.121 (inactive) in assay [13]; 0.413 (inactive) in assay [15]; 0.0279 (inactive) in assay [16]; -0.286 (inactive) in [17]; -0.0848 (inactive) in assay [18]; -0.354 in assay [19]. The composite z-score in [14] was 0.152 (inactive); in [20] it was 0.081.

In the case of `COC(=O)[C@@]1(Cc2ccc(F)cc2)[C@H]2c3cc(C(=O)N4CCCC4)n(CCF)c3C[C@H]2CN1C(=O)c1ccccc1`, the z-score in assay [1] is -0.719; in assay [2], 0.251; in assay [3], 0.426; in [4], -1.04; in assay [5], -0.374; in assay [6], 1.98. In addition, the z-score in [7] is -0.000991 (inactive); in assay [8], -0.0725; in assay [9], 0.26; in assay [10], 0.763 (inactive); in [11], -0.282; in assay [12], -0.273 (inactive). In addition, the z-score in [13] is -0.547 (inactive); in assay [15], 0.84 (inactive); in [16], 0.24 (inactive); in assay [17], -0.239 (inactive); in [18], -0.311 (inactive); in [19], -0.185. Moreover, the values for the composite z-score in assay [14] and in assay [20] were -0.41 (inactive) and -0.233, respectively.
